# From PubChem BioAssay (NCI)
# About 83,000 compounds went through this panel and 20% of them were active in at least one assay; those are over-represented in the sample as a whole.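 Interpretation: 100, growth as untreated; towards 0, rising growth inhibition; 0, no net growth; 0 to -100, cell death. Compounds scoring below 10 were considered active.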 The source made the active and inactive calls.
# System: MALME-3M melanoma
# Assay: NCI-60 one-dose screen, 48 h (100 = growth as untreated, 0 = no growth, -100 = all killed)
# Settings: 10 µM unless noted
row,Compound,growth
1,c1ccc2c(c1)oc1cc3sccc3nc12,102% (inactive)
2,CC1=C(C(=O)OCC2CCN(C(=O)OC(C)(C)C)CC2)[C@H](c2cccc(C#N)c2)C2=C(CC(C)(C)CC2=O)N1,66.1% (inactive)
3,O=C(c1nc2ccccc2[nH]1)C1C(c2ccc([N+](=O)[O-])cc2)C2CC3CCCCC3N2[C@@]12C(=O)Nc1cc(Cl)ccc12 (some centres undefined),15% (inactive)
4,Nc1ccn(C2O[C@H](CO)[C@@H](O)[C@H]2O)c(=O)n1 (some centres undefined),109% (inactive)
5,Nc1ccc(-n2c(=O)oc3ccc(Cl)cc3c2=O)c(Cl)c1,-29.6% (active)
6,CC1=C(C(=O)OCC2CCN(C(=O)OC(C)(C)C)CC2)[C@@H](c2cccc(C#N)c2)C2=C(CC(C)(C)CC2=O)N1,48.5% (inactive)
7,N#Cc1c(N)nc2c(c1N)C(c1ccc(F)cc1)c1ccc(N)cc1O2 (centres undefined),136% (inactive)
8,COc1ccc(Cn2c(Br)c3c(c2-c2cc(OC)c(OC)c(OC)c2)CCc2sc(NC(=O)c4ccc(OC)cc4)nc2-3)cc1,86.1% (inactive)
9,O=c1cc(NC2CCN(CCCc3ccccc3)CC2)c2cc(Cl)ccc2o1,-30.4% (active)
10,Brc1ccc(Oc2ccc(Nc3ncnc4onc(-c5ccccc5)c34)cc2)cc1,103% (inactive)
11,NNC(=O)CNC(=O)Nc1n[nH]c(=S)s1,87% (inactive)
12,COc1ccc(Cn2c(Br)c3c(c2-c2cc(OC)c(OC)c(OC)c2)CCc2sc(NC(C)=O)nc2-3)cc1,-6.05% (active)
13,COc1ccc(/C=C2\NC(=O)NC2=O)cc1O,105% (inactive)
14,Cc1cc2c(c(C)c1Cl)C(=O)/C(=C/c1ccco1)O2,102% (inactive)
